Records with an inconclusive call do not appear. The source made the active and inactive calls. The call rests on the fitted dose curve; in most records, active means well fitted curve in the direction sought with a large enough effect in the repeat runs; inconclusive means weak or mixed curves; inactive means no such curve, though single readings can be large; an effect the other way counts as inactive or inconclusive.
Assays:
[1] = qHTS RealTime-Glo MT Cell Viability Assay in HepG2 cells - 40 hour (AID 1224870); further: nearly all actives have a fitted effect of over 50% in size
In short: (§1)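 HepG2 cells (600/well) mixed with RealTime-Glo MT reagent, settled 5 h at 37 C/5% CO2 before compound addition. Nonlytic NanoLuc luminescence from viable-cell prosubstrate reduction read repeatedly during 40 h treatment at 37 C.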

[2] = A CellTox Green Cytotoxicity Assay to monitor cytotoxicity in HEK293 cells - 40 hour (AID 1224871); further: nearly all actives have a fitted effect of over 45% in size
In short: (§2)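 Each value comes from one timepoint of a single continuous run in which HEK293 cells with CellTox Green were exposed to compound for up to 40 h at 37 C, dye fluorescence rising with cell death.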

[3] = qHTS RealTime-Glo MT Cell Viability Assay in HEK293 cells - 16 hour (AID 1224872); further: nearly all actives have a fitted effect of over 50% in size; further: potency means the concentration at half of the fitted maximal effect
In short: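 Homogeneous bioluminescent viability format in HEK293 cells (600 cells/well). Following 5 h at 37 C/5% CO2, 23 nL compound was pintooled; the signal was measured repeatedly during 40 h incubation.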

[4] = qHTS RealTime-Glo MT Cell Viability Assay in HepG2 cells - 8 hour (AID 1224873); further: nearly all actives have a fitted effect of over 55% in size
In short: as §1

[5] = qHTS RealTime-Glo MT Cell Viability Assay in HEK293 cells - 40 hour (AID 1224874); conditions: RealTime-Glo luminescence; max response: hits give low values; further: nearly all actives have a fitted effect of over 50% in size; further: potency means the concentration at half of the fitted maximal effect
In short: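 qHTS format; HEK293 cells with NanoLuc/prosubstrate reagent, 37 C/5% CO2 for 5 h pre-dosing; compounds 23 nL in DMSO; luminescence at each time point reflects viable cells.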

[6] = A CellTox Green Cytotoxicity Assay to monitor cytotoxicity in HEK293 cells - 24 hour (AID 1224875); further: series mostly up to about 77 µM; nearly all actives have a fitted effect of over 45% in size
In short: as §2

[7] = A CellTox Green Cytotoxicity Assay to monitor cytotoxicity in HepG2 cells - 16 hour (AID 1224876); further: nearly all actives have a fitted effect of over 45% in size
In short: (§3)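 Continuous culture of HepG2 cells with a membrane-impermeant DNA dye; rising fluorescence marks dead cells. Compound exposure lasted up to 40 h at 37 C, with reads every 8 h from 0 h.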

[8] = qHTS RealTime-Glo MT Cell Viability Assay in HepG2 cells - 32 hour (AID 1224877); further: nearly all actives have a fitted effect of over 55% in size
In short: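 Cell number in HepG2 cultures estimated from NanoLuc luminescence generated by metabolic reduction of a prosubstrate by living cells. The homogeneous, nonlytic format allowed repeated reads at 0, 8, 16, 24, 32 and 40 h of compound exposure.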

[9] = A CellTox Green Cytotoxicity Assay to monitor cytotoxicity in HepG2 cells - 24 hour (AID 1224878); further: nearly all actives have a fitted effect of over 45% in size
In short: as §3

[10] = A CellTox Green Cytotoxicity Assay to monitor cytotoxicity in HepG2 cells - 40 hour (AID 1224879); further: nearly all actives have a fitted effect of over 40% in size
In short: as §3
On the % scale 0 is the no-effect control and ±100 the full control effect.

CC(C)(C)CC(C)(C)N
inactive: Potency [1] | Potency [2] | Potency [3] | outcome [4] | max response [5] 11.1% | Potency [6] | Potency [7] | Potency [8] | Potency [9] | Potency [10]

CCC(C)OC(=O)N1CCCCC1CCO (centres undefined)
inactive: Potency [1] | Potency [2] | Potency [3] | outcome [4] | max response [5] -15.9% | Potency [6] | Potency [7] | Potency [8] | Potency [9] | Potency [10]

NCCNC(=O)c1ccc(Cl)cn1
inactive: Potency [1] | Potency [2] | Potency [3] | outcome [4] | max response [5] 0.469% | Potency [6] | Potency [7] | Potency [8] | Potency [9] | Potency [10]

Oc1cc(O)c2c(c1)O[C@H](c1ccc(O)c(O)c1)[C@H](O)C2
inactive: Potency [1] | Potency [2] | Potency [3] | outcome [4] | max response [5] 0.448% | Potency [6] | Potency [7] | Potency [8] | Potency [9]

C1COCCO1
inactive: Potency [1] | Potency [2] | Potency [3] | outcome [4] | max response [5] 4.29% | Potency [6] | Potency [7] | Potency [8] | Potency [9] | Potency [10]

CC(C)=CC(=O)O
inactive: Potency [1] | Potency [2] | Potency [3] | outcome [4] | max response [5] 10.8% | Potency [6] | Potency [7] | Potency [8] | Potency [9] | Potency [10]

OC/C=C/c1ccccc1
inactive: Potency [1] | Potency [2] | Potency [3] | outcome [4] | max response [5] 21.7% | Potency [6] | Potency [7] | Potency [8] | Potency [9] | Potency [10]

CCn1c(=O)c2c(nc(/C=C/c3ccc(OC)c(OC)c3)n2C)n(CC)c1=O
active: Potency [3] 1.69 µM | Potency [5] 1.69 µM
inactive: Potency [1] | Potency [2] | outcome [4] | Potency [6] | Potency [7] | Potency [8] | Potency [9] | Potency [10]

CC1CCN(CCCC(=O)c2ccc(F)cc2)CC1
inactive: Potency [1] | Potency [2] | Potency [3] | outcome [4] | max response [5] -2.98% | Potency [6] | Potency [7] | Potency [8] | Potency [9] | Potency [10]

Cc1ccccc1Br
inactive: Potency [1] | Potency [2] | Potency [3] | outcome [4] | max response [5] 5.36% | Potency [6] | Potency [7] | Potency [8] | Potency [9] | Potency [10]

OCc1ccccn1
inactive: Potency [1] | Potency [2] | Potency [3] | outcome [4] | max response [5] 11.2% | Potency [6] | Potency [7] | Potency [8] | Potency [9] | Potency [10]

Nc1ccc2cc(S(=O)(=O)O)ccc2c1
inactive: Potency [1] | Potency [2] | Potency [3] | outcome [4] | max response [5] -14% | Potency [6] | Potency [7] | Potency [8] | Potency [9] | Potency [10]

CC(C)c1ccc2oc3nc(N)c(C(=O)O)cc3c(=O)c2c1
inactive: Potency [1] | Potency [2] | Potency [3] | outcome [4] | max response [5] 13% | Potency [6] | Potency [7] | Potency [8] | Potency [9] | Potency [10]

O=C(O)CCNC(=O)c1ccc(N=Nc2ccc(O)c(C(=O)O)c2)cc1
inactive: Potency [1] | Potency [2] | Potency [3] | outcome [4] | max response [5] -0.519% | Potency [6] | Potency [7] | Potency [8] | Potency [9] | Potency [10]

CC(C)(O)c1ccccc1
inactive: Potency [1] | Potency [2] | Potency [3] | outcome [4] | max response [5] -10.8% | Potency [6] | Potency [7] | Potency [8] | Potency [9] | Potency [10]

Cc1ccc(N)cc1[N+](=O)[O-]
inactive: Potency [1] | Potency [2] | Potency [3] | outcome [4] | max response [5] -16.8% | Potency [6] | Potency [7] | Potency [8] | Potency [9] | Potency [10]

COC(=O)[C@H]1[C@H]2C[C@@H]3c4[nH]c5cc(OC)ccc5c4CCN3C[C@H]2C[C@@H](OC(=O)COc2ccc(OC)cc2)[C@@H]1OC
inactive: Potency [1] | Potency [2] | Potency [3] | outcome [4] | max response [5] 6.2% | Potency [6] | Potency [7] | Potency [8] | Potency [9] | Potency [10]

Cc1nc(-c2ccc(OCC(C)C)c(C#N)c2)sc1C(=O)O
inactive: Potency [1] | Potency [2] | Potency [3] | outcome [4] | max response [5] -0.381% | Potency [6] | Potency [7] | Potency [8] | Potency [9] | Potency [10]

C=CCOCC(O)CS(=O)(=O)O (centres undefined)
inactive: Potency [1] | Potency [2] | Potency [3] | outcome [4] | max response [5] -7.7% | Potency [6] | Potency [7] | Potency [8] | Potency [9] | Potency [10]

COCc1ccc(COC)cc1
inactive: Potency [1] | Potency [2] | Potency [3] | outcome [4] | max response [5] 4.98% | Potency [6] | Potency [7] | Potency [8] | Potency [9] | Potency [10]

CC1=CC(C)C(C=O)C(C)C1 (centres undefined)
inactive: Potency [1] | Potency [2] | Potency [3] | outcome [4] | max response [5] 4.71% | Potency [6] | Potency [7] | Potency [8] | Potency [9] | Potency [10]

CNC(=O)c1c(I)c(NC(=O)CCCCC(=O)Nc2c(I)c(C(=O)O)c(I)c(C(=O)NC)c2I)c(I)c(C(=O)O)c1I
inactive: Potency [1] | Potency [2] | Potency [3] | outcome [4] | max response [5] -0.381% | Potency [6] | Potency [7] | Potency [8] | Potency [9] | Potency [10]

Source: PubChem BioAssay (Tox21)
